Results from PubChem BioAssay (NCI).
Where “and” joins values, the source holds several entries; their conditions need not be identical. Identical values can stand only once. Compounds without any hit were thinned out: in the full panel of roughly 83,000, 20% have a hit.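 The endpoint reported here, percent growth, reads 100 for growth as untreated, 0 for no net growth and -100 for all cells dead.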 Values without a mark were called inactive. Calls of active or inactive are those of the source. How the source made its calls: active means growth percent below 10; inactive means the rest.

Each molecule was assayed on MDA-MB-468 breast (assay: NCI-60 one-dose screen, 48 h (100 = growth as untreated, 0 = no growth, -100 = all killed)). Settings: 10 µM unless noted.
For `COc1cc(C(=O)/C=C/c2cc(C(=O)c3cc(OC)c(OC)c(OC)c3)ccc2OC)ccc1N`, the growth was -44.7% (active).
For `COc1cc(NC(=O)c2cc3ccccc3cc2O)c(OC)cc1Cl`, the growth was -5.6% (active).
For `CN1CCC(CNc2cc(C3(C(=O)Nc4cc(C(=O)Nc5ccc(Cl)c(C(F)(F)F)c5)ccc4F)CC3)ncn2)CC1`, the growth was -7.58% (active).
For `CCOC(=O)CNP(=O)(OC[C@@H](Cc1ccccc1)NC(=O)c1cc2ccccc2s1)Oc1ccccc1` (stereo not given in full), the growth was -5% (active).
For `Cn1cc(-c2csc(-c3ccccc3)n2)c2cccnc21`, the growth was -34% [100 µM] (active).
For `C=CC(C)(O)CCC1C(=C)CCC2C(C)(C)CCCC12C` (stereo not given), the growth was 109%.
`C[C@]12CC[C@@H]3c4ccc(O)cc4CC[C@H]3[C@@H]1C[C@H](O)C2` showed a growth of 73.7%.
Work on `CCCCOC(=O)c1cc(O)c(O)c(O)c1` yielded a growth of 96.5%.
With `FC(F)(F)c1[nH]ncc1-c1nc2c(N3CCCCC3)cc3[nH]ncc3c2c2c1CCCC2` the growth was -25.6% (active).
For `Cc1cc(C)c(NC(=O)c2sc3nc4c(cc3c2N)C(=O)CCC4)c(C)c1`, the growth was -27.2% (active).
Work on `CCc1nn2c(-c3ccc(Cl)cc3C)c(-c3cc(OC)c(OC)c(OC)c3)nc2s1` yielded a growth of 68.2%.
In the case of `CC(C)(C)c1ccc(O)c(Br)c1`, the growth is reported as 70.2%.
In the case of `COc1cc(-c2ccc3cc(OC)c(OC)c(OC)c3c2)cc(OC)c1OC`, the growth is reported as 31.6%.
With `Cc1ccc(Nc2ccc(O)c3c2C(=O)c2c(O)ccc(Nc4ccc(C)cc4)c2C3=O)cc1` the growth was 95.8%.
In the case of `CCOC(=O)c1cnc2c(C)cccc2c1Nc1ccc(C(C)=O)cc1`, the growth is reported as -71.2% (active).
Molecule `COc1ccc(-c2[nH]ncc2/C=C/c2cc(C(F)(F)F)[nH]c(=O)n2)cc1` has a growth of 96.1%.
For `O=C(OCc1ccc2c(Cl)cc(Cl)c(O)c2n1)N1CCN(C(=O)c2cc3cc(F)ccc3[nH]2)CC1`, the growth was -5.15% (active).
In the case of `Clc1ccc(C(SCc2ccccc2)SCc2ccccc2)cc1`, the growth is reported as 77.7%.
In the case of `COc1ccccc1/C=C/C(=O)/C=C/c1ccccc1O`, the growth is reported as -56.1% (active).
`NC(C(=O)O)C(O)c1ccco1` (stereo not given) gave a growth of 102%.
Work on `NC(N)=NS(=O)(=O)c1ccc(Nc2ccc3nnc(-c4ccncc4)n3n2)cc1` yielded a growth of 96.6%.
Work on `O=C1c2ccccc2C(=O)c2c(N=Nc3sc(=O)[nH]c3S)cccc21` yielded a growth of 104%.
`N#Cc1c(N)nc(NCCO)nc1-c1ccc(F)cc1` showed a growth of 102%.
With `Nc1nc(Cl)nc2c1ncn2C1OC(CO)C(O)C1O` (stereo not given) the growth was 124% and 94.5%.
With `CC(C)(C)Nc1nc2c(OCCc3ccccc3)cccn2c1-c1ccccc1Cl` the growth was -27.8% (active).
In the case of `O=c1ccc(=O)n(-c2nc(-c3ccc([N+](=O)[O-])cc3)cs2)[nH]1`, the growth is reported as 99.3%.
`C=C1C(=O)O[C@H]2[C@H]1CC/C(COC(=O)c1ccc(Cl)nc1)=C\CC[C@@]1(C)O[C@@H]21` was tested, and the growth was -25.1% (active).
Work on `COc1ccc(-c2cc(=O)n(-c3nc4ccccc4[nH]3)[nH]2)cc1OC` yielded a growth of 83%.
`Cc1cc2ccccc2c[n+]1CC(=O)c1ccc(-c2ccccc2)cc1` showed a growth of 13.3%.
`CCCCCCCC(=O)OCC/C=C/C1OC1C1OC(=O)/C=C\C=C\C(=O)N(C(C)=O)C(=O)/C=C(/C)CCC2OC2C1OC(=O)NC(C)=O` (stereo not given) was tested, and the growth was -3.75% (active).
With `Clc1ccc(CNc2c3ccccc3nc3ccccc23)cc1` the growth was 29.6%.
`CCCCC(=O)Nc1c(C(=O)Nc2ccccc2)sc2nc3c(cc12)C(OC(=O)CCCC)CCC3` (stereo not given) was tested, and the growth was 56.2%.
Work on `CN(C)Cc1cccs1` yielded a growth of 87.2%.
Molecule `CC(=O)OC(OC(C)=O)C1CCCO1` (stereo not given) has a growth of 99.5%.
`COc1ccc(/C=N/NC(=O)CSc2nc(-c3cnccn3)cc(-c3cccs3)c2C#N)cc1` showed a growth of 83.1%.
`O=C(O)c1ccc(-n2cc(CNc3cccc(Cl)c3)c(-c3ccc(F)cc3)n2)cc1` was tested, and the growth was 109%.
Work on `O=C(CCCCCCN1CC(=O)N2[C@@H](c3ccc(Cl)s3)c3[nH]c4ccccc4c3C[C@H]2C1=O)NO` yielded a growth of 30.7%.
`CNC(=O)c1cc(Oc2ccc(NC(=O)Nc3ccc(Cl)c(OC4CCCCC4)c3)c(F)c2)ccn1` gave a growth of 15.5%.
For `CCOC(=O)c1c(Nc2ccccc2)nn2c(N)c(C#N)c(-c3ccc(Cl)cc3)nc12`, the growth was 76.8%.
`O=C(CSc1nc2ccccc2c(=O)n1-c1ccccc1)N/N=C/c1ccc(Oc2ccc(Br)cc2)cc1` showed a growth of 65.1%.
